SIRT5 block: sirtuin-5 (human) deacylase inhibition; inhibition, % at 15 µM; Q9NXA8; 330,000 tested, 1.1% active; AID 652115; Purified SirT5, succinyl-peptide AMC, trypsin-coupled fluorescence; in the data active = inhibition above about 15%
Target sequence (Q9NXA8 whole entry, looked up): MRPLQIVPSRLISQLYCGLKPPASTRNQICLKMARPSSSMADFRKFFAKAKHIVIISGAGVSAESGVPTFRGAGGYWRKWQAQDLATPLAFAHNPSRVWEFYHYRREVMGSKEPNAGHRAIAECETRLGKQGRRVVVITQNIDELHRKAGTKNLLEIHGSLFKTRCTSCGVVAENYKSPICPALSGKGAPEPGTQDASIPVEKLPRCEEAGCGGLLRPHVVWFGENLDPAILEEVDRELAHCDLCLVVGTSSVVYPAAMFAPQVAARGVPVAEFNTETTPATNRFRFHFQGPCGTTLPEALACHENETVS
CDK5 inh: inhibitors of human CDK5/p35 kinase. Q00535+Q15078. Recombinant CDK5/p35, ADP-Glo luminescence, 60 min. inhibition, % at 10 µM. 330,000 tested, 0.01% active;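 active = highest replicate inhibition of at least 50% and at least 75% of replicates reaching 50%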;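 note: plate controls were DMSO neutral control for no effect and GW8510 at 10 µM for full effect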
PvdQ inh: blocks Pseudomonas aeruginosa PvdQ acylase activity. purified PvdQ acylase, fluorescence plate reader. inhibition, % at 10 µM. 340,000 tested, 0.063% active. AID 488965; in the data active = inhibition above about 30%, passing the limit was not always enough;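 note: 0% = vehicle neutral wells and 100% = reference inhibitor wells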
PglD inh: blocks C. jejuni PglD acetyltransferase activity; purified PglD enzyme, DTNB colorimetric CoA detection; inhibition, % at 12.5 µM; 360,000 tested, 0.098% active; AID 602405; in the data active = inhibition above about 16%, passing the limit was not always enough
dFosB activator: activators of mouse delta FosB homodimer; purified delta FosB, TAMRA-CDK5 oligo fluorescence polarization; percent of positive-control signal above neutral wells; activation, % at 25 µM; 340,000 tested, 0.99% active; AID 493131;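 active = mean activation above about 17%, with every replicate also reaching it, limit read from the data, passing the limit was not always enough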
FGF22 binding: binders of recombinant human FGF22 by thermal shift. AID 651658. 340,000 tested, 1.5% active. Q9HCT0. SYPRO orange fluorescence; percent of sucrose octasulfate shift, DMSO zero. activity (Tm shift, normalised), % at 9.99 µM;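 active = mean Tm shift, scaled 0 neutral to 100 positive control, at about 1.3% or above, every replicate too, limit read from the data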
Target sequence (Q9HCT0 whole entry, looked up): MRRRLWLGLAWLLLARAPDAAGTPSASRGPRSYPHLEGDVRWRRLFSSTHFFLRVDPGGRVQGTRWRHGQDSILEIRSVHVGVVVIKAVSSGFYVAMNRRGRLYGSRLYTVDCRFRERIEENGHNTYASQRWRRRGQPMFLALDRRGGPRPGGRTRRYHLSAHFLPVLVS
Starred values were filed as active, the others as inactive; nt = not tested or not shown. Shown are actives, neighbours in structure and some others; about 2.8% of the full set was active somewhere.

SMILES	SIRT5 block	CDK5 inh	PvdQ inh	PglD inh	dFosB activator	FGF22 binding
O=C(O)c1cccc(N/N=C/C2=C(Cl)c3cc(Cl)ccc3SC2)c1	1	-5	18	nt	-2	43*
C/C(=N\Nc1ccc(C(=O)O)cc1)c1ccc(Cl)s1	23*	0	-14	5	-5	0
C[C@H]1CN([C@@H](C)CO)C(=O)c2c(c3ccccc3n2C)-c2ccccc2CO[C@H]1CN(C)Cc1ccccc1	19*	nt	nt	nt	nt	nt
Cc1ccc(NC(=O)c2cc(-c3ccc(F)cc3)on2)cc1C	2	2	-6	-1	-3	0
Cc1ccc(S(=O)(=O)N2CCCC2CNC(=O)C(=O)NCc2ccc3c(c2)OCO3)cc1 (stereo not drawn)	nt	nt	nt	3	nt	43*
Cc1nc2ccc3nc(NC(=O)c4ccc5c(c4)OCCO5)sc3c2s1	nt	0	-6	-7	173*	nt
Cc1ccc(S(=O)(=O)N(C)C[C@@H]2OCCCC[C@H](C)Oc3ccc(NC(=O)Nc4ccccc4)cc3C(=O)N([C@@H](C)CO)C[C@H]2C)cc1	4	nt	nt	-2	nt	0
Cc1ccn2c(Nc3ccccc3)c(-c3ccccn3)nc2c1	-7	1	-2	3	33*	0
CCCNC(=O)C[C@@H]1C[C@H]2c3cc(NC(=O)CC4CC4)ccc3O[C@H]2[C@H](CO)O1	0	nt	nt	1	nt	0
O=c1c(O)cccc2cc(O)c(O)c(O)c12	33*	44	4	2	-11	0
CO[C@H]1CN(C)C(=O)c2ccc(NC(=O)C3CCCC3)cc2OC[C@H](C)N(C(=O)CC2CC2)C[C@H]1C	4	nt	nt	-1	nt	0
COC(=O)C[C@@H]1CC[C@H]2[C@H](COc3ccc(NC(=O)c4cc(C)on4)cc3C(=O)N2C)O1	-2	nt	nt	2	nt	0
C[C@@H]1CN([C@@H](C)CO)C(=O)Cc2cc(NC(=O)NC3CCCCC3)ccc2O[C@H]1CN(C)S(C)(=O)=O	5	nt	nt	7	nt	0
COc1ccc2c(c1OC)C(=O)OC2C1c2c(cc3c(c2OC)OCO3)CCN1C (stereo not drawn)	3	2	6	-2	0	0
CCOC(=O)c1c(C)[nH]c(C)c1C(=O)COC(=O)c1cc2ccccc2cc1O	112*	0	-9	nt	-6	0
C[C@@H]1CN([C@@H](C)CO)C(=O)c2cccc(NC(=O)c3ccc(-c4nccs4)cc3)c2O[C@@H]1CN(C)S(=O)(=O)c1ccc(F)cc1	4	nt	nt	-2	nt	-1
CN1[C@H](C(=O)NCc2ccc(F)cc2)[C@@H](CO)[C@@H]2Cn3c(ccc(-c4ccccc4F)c3=O)[C@@H]21	0	nt	nt	-1	nt	0
C[C@H]1CN([C@@H](C)CO)C(=O)c2ccccc2-c2ccccc2CO[C@H]1CN(C)Cc1cccc(C(F)(F)F)c1	2	nt	nt	nt	nt	nt
Cc1nnc(NC(=O)c2cc3ccccc3o2)s1	4	1	1	-6	-10	0
COc1ccccc1-c1cn(CC[C@@H]2CC[C@@H](NC(=O)c3cnccn3)[C@H](CO)O2)nn1	2	nt	nt	-1	nt	0
COC(=O)c1ccc(C)c(NC(=O)CSc2sc3c(O)cc(=O)[nH]c3c2C#N)c1	19*	0	-12	-3	-10	nt
CN1C(=O)c2cc(NS(C)(=O)=O)ccc2OC[C@@H]2O[C@@H](CC(=O)NCc3ccc(-c4ccccc4)cc3)CC[C@@H]21	15*	nt	nt	6	nt	0
COc1ccc(NC(=O)N(C)C[C@H]2OCCCC[C@H](C)Oc3ccc(NC(=O)Nc4cccc5ccccc45)cc3C(=O)N([C@H](C)CO)C[C@@H]2C)cc1	nt	nt	nt	1	nt	0
C[C@@H]1CN([C@H](C)CO)C(=O)c2cccc(N(C)C)c2O[C@@H]1CN(C)S(=O)(=O)c1ccccc1	-1	nt	nt	4	nt	0
C[C@H](CO)N1C[C@H](C)[C@@H](CN(C)S(=O)(=O)c2ccccc2)Oc2c(cccc2N(C)C)C1=O	25*	0	-15	3	-5	0
SMILES	SIRT5 block	CDK5 inh	PvdQ inh	PglD inh	dFosB activator	FGF22 binding
COc1ccc(S(=O)(=O)N(C)C[C@@H]2Oc3ccc(NC(=O)Nc4ccc(C(F)(F)F)cc4)cc3CC(=O)N([C@H](C)CO)C[C@@H]2C)cc1	9	nt	nt	0	nt	0
COC(=O)c1cc(S(=O)(=O)NCc2ccccc2)c[nH]1	-4	0	-14	-1	-1	0
C[C@@H]1CN([C@H](C)CO)C(=O)c2cccc(NC(=O)c3nc4ccccc4s3)c2O[C@H]1CN(C)Cc1ccc(C(F)(F)F)cc1	20*	nt	nt	12	nt	0
N#CC(c1ccc(Cl)cc1)c1ccc(Cl)nn1 (stereo not drawn)	nt	0	80*	-5	-5	nt
CC(C)OC(=O)N(C)C[C@@H]1OCc2cn(nn2)CCCC(=O)N([C@@H](C)CO)C[C@@H]1C	16*	nt	nt	2	nt	0
O=C(CN1CCOCC1)N1CCCCN2[C@H](C1)[C@H](c1ccc(C#Cc3ccccc3F)cc1)[C@@H]2CO	-2	nt	nt	4	nt	-1
CN(c1cccc(NC(=O)c2ccc(C(C)(C)C)cc2)c1)S(C)(=O)=O	-5	0	2	4	-6	43*
CN(C)C(=O)c1cccc(-c2ccc3c(c2)[C@@H]2[C@@H](CCN2Cc2ccccc2F)[C@H](CO)N3)c1	nt	nt	nt	1	nt	0
COc1ccc(S(=O)(=O)N(C)C[C@@H]2OCCCC[C@H](C)Oc3ccc(NS(=O)(=O)c4ccc(F)cc4)cc3C(=O)N([C@@H](C)CO)C[C@@H]2C)cc1	20*	nt	nt	1	nt	1
CC(C)NC(=O)N[C@@H]1CC[C@H](CCNS(=O)(=O)c2ccc(F)cc2)O[C@@H]1CO	-2	nt	nt	-1	nt	0
CCCC[n+]1c(C)sc2ccc(C)cc21	2	-6	-4	nt	-7	43*
COc1cccc(-c2ccc3c(c2)[C@@H]2[C@@H](CCN2C(=O)c2cnccn2)[C@@H](CO)N3)c1	3	nt	nt	2	nt	0
COc1cccc(-c2ccc3c(c2)[C@H]2[C@H](CCN2S(=O)(=O)c2ccccc2OC)[C@H](CO)N3)c1	9	nt	nt	2	nt	-1
Cc1cc(NC(=O)Cn2ccsc2=N)c([N+](=O)[O-])cc1C	2	0	5	nt	8	43*
CC(=O)N(C)C[C@@H]1Oc2ncc(C#CCC3CCCC3)cc2C(=O)N([C@H](C)CO)C[C@H]1C	1	nt	nt	0	nt	0
COC(=O)c1cc(S(=O)(=O)NCc2ccc(Br)cc2)c[nH]1	22*	0	-8	-10	1	0
CN1CCN(C(=O)/C(=C/c2ccc(F)cc2)c2ccsc2)CC1	-7	0	-9	nt	0	43*
CCCN(CCC)CC(O)Cn1cc(/C=C/C(=O)c2ccccc2)c2ccccc21 (stereo not drawn)	-2	2	-6	-14	-7	0
C[C@@H]1CCCCO[C@@H](CN(C)C(=O)Cc2ccccc2)[C@H](C)CN([C@@H](C)CO)C(=O)c2cc(NS(=O)(=O)c3ccc(F)cc3)ccc2O1	nt	nt	nt	0	nt	0
CCCNS(=O)(=O)c1ccc(OC)c(Cl)c1Cl	nt	1	39*	-1	-10	nt

Source: PubChem
